Rows were chosen to be rich in hits. Some 1.3% of all compounds tested hit in one or more screens of this group.
HTT-AS act: activators of huntingtin-antisense promoter activity; HEK293 HTT-AS promoter firefly luciferase reporter, 24 h; response scale: percent change from vehicle, -100% = no light; Potency, µM (titrated, usually from 57.5 µM), hits mostly activators; 48,000 tested, 0.24% active; also: nearly all actives have a fitted effect of over 55% in size
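HEK293 luciferase promoter-reporter cells (2,500/well) plated 24 h, then compounds added at up to 57.5 uM final for 24 h at 37 °C. Firefly luminescence by Dual-Glo, normalized to vehicle (0%) and zero RLU (-100%).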
GALC G270D act: enhancers of human galactocerebrosidase G270D mutant activity in cells. Potency, µM (highest dose often 57.5 µM), hits mostly activators. 45,000 tested, 0.1% active. 145M-Twi-hGALC-G270D cells (Twitcher mouse brain line with human GALC G270D), HMU-beta-Gal fluorescence, 48 h. P54803; also: nearly all actives have a fitted effect of over 65% in size
Target sequence (P54803 whole entry G286D): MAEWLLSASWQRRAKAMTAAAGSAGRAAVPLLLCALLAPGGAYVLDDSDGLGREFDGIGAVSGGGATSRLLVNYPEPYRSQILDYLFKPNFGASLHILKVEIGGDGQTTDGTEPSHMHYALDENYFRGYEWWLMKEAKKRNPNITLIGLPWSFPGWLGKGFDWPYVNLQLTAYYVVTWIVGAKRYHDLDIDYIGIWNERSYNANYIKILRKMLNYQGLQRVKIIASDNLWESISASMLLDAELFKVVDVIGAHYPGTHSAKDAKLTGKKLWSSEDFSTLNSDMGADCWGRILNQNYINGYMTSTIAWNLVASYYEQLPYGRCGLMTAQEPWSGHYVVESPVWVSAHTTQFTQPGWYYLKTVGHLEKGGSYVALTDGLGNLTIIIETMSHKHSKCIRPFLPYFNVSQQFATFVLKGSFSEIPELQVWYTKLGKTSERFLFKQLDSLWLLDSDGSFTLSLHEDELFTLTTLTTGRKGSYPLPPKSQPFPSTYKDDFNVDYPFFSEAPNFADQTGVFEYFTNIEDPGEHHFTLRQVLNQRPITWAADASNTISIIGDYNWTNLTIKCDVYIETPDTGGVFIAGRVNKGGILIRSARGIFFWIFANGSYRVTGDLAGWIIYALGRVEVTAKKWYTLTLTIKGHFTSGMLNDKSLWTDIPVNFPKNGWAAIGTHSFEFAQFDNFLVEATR
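Fluorescence readout: HMU-β-gal cleavage by mutant GALC (0.1 mM final, citrate/phosphate pH 5.2 with 1 mg/mL taurocholate), stopped with carbonate/bicarbonate plus Triton X-100. Cells: murine Twitcher 145M-Twi expressing human G270D GALC; qHTS for activators.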
HTT prom inh: inhibits huntingtin promoter activity. HEK293 HTT promoter firefly luciferase reporter, 24 h. Potency, µM (doses to about 57.5 µM), most hits filed as inhibitors. 48,000 tested, 0.93% active. AID 1508623; also: nearly all actives have a fitted effect of over 50% in size
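Firefly luciferase readout (Dual-Glo, 10 min RT) after 24 h, 37 °C compound exposure (final up to 57.5 uM) of HEK293 reporter cells cultured 24 h beforehand; PTC124 at 50 uM final as control inhibitor; activity scaled vehicle 0%, zero RLU -100%.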
Hits are given with their value; [ ] = dose if it differs, or a comment. Calls follow the shape of the dose curve; as a rule, active = well fitted curve in the direction sought with a large enough effect; inconclusive = small, poorly fitted or top-dose-only effect, or another doubt; inactive = no such curve, though single readings can be large; an effect the other way counts as inactive or inconclusive.

For COc1cc(C2NC(=O)c3c(sc4c3CCN(C)C4)N2)cc(OC)c1OC (stereo not given) the results were HTT-AS act inactive[11.5 µM], GALC G270D act inactive and HTT prom inh inactive.
CCOc1ccc(Nc2nc(-c3c(C)nc4ccccn34)cs2)cc1 was read as HTT-AS act inactive and HTT prom inh inactive.
Screening CC(=O)N1CCN(c2ccc(O)cc2)CC1 returned HTT-AS act inactive, GALC G270D act inactive and HTT prom inh inactive.
Screening Cc1ccc(NS(=O)(=O)c2ccc3c(c2)C(C(C)C)C(=O)N3)cc1C (stereo not given) returned HTT-AS act inactive, GALC G270D act inactive and HTT prom inh inactive.
For O=C(CCCCCCC(=O)Nc1ccc([C@H]2O[C@@H](CSc3nc(-c4ccccc4)c(-c4ccccc4)o3)C[C@@H](c3ccc(CO)cc3)O2)cc1)NO the results were HTT-AS act inactive and HTT prom inh inactive.
For NC(CO)(CO)CCc1ccc(Sc2cccc(OCc3ccccc3)c2)cc1Cl the results were HTT-AS act inactive and HTT prom inh inactive.
Screening CC1CCN(c2nc3ccc(C(=O)NCc4ccccc4)cc3s2)CC1 returned HTT-AS act inactive, GALC G270D act inactive and HTT prom inh 0.11µM.
For COc1ccc(-c2nc3ccccc3o2)cc1NC(=O)COc1ccc(C)c(C)c1 the results were HTT-AS act inconclusive, GALC G270D act inactive and HTT prom inh inactive.
`CC(C)c1ccc(N2C(=O)CSC23C(=O)N(Cc2ccccc2F)c2ccccc23)cc1` (stereo not given) gave HTT-AS act inactive, GALC G270D act inactive and HTT prom inh inactive.
`NC(=O)Nc1cc(-c2cccc(F)c2)sc1C(=O)N[C@H]1CCCNC1` gave HTT-AS act inactive and HTT prom inh inconclusive.
Cc1cccc(-n2c(C)cc(C(=O)C(=O)Nc3ccccc3F)c2C)c1C was read as HTT-AS act inactive, GALC G270D act inactive and HTT prom inh 8.91µM.
Screening CCn1cc(-c2ccnc3[nH]c(-c4cccc(CN(C)C)c4)cc23)c(-c2ccc(NC(=O)N(C)C)cc2)n1 returned HTT-AS act inactive and HTT prom inh inconclusive.
For COc1ccc2sc(N(Cc3cccnc3)C(=O)c3cccs3)nc2c1 the results were HTT-AS act inactive, GALC G270D act inactive and HTT prom inh 14.1µM.
For CCN1CCN(Cc2ccc(-c3cc4c(N[C@H](C)c5ccccc5)ncnc4[nH]3)cc2)CC1 the results were HTT-AS act inactive and HTT prom inh inconclusive.
Screening CCOc1ccccc1CNC(=O)c1ccc2nc(N3CCC(C)CC3)sc2c1 returned HTT-AS act inactive, GALC G270D act inactive and HTT prom inh 1.8µM.
Cc1ccc(Cn2c(C)c3cnn(CC(=O)N4CCN(c5ccc(F)cc5)CC4)c(=O)c3c2C)cc1 was read as HTT-AS act inactive, GALC G270D act inactive and HTT prom inh 14.1µM.
For COc1ccc(-c2noc(N3CCC(C(=O)N4CCN(c5cccc(C)c5C)CC4)CC3)n2)cc1 the results were HTT-AS act inactive, GALC G270D act inactive and HTT prom inh inconclusive.
For CCOCCCn1c(=N)c(C(=O)NCc2ccco2)cc2c(=O)n3ccccc3nc21 the results were HTT-AS act inactive, GALC G270D act 22.4µM and HTT prom inh inactive.
For CC(=O)c1cccc(NS(=O)(=O)c2ccc3c(c2)NC(=O)CC(=O)N3)c1 the results were HTT-AS act inactive, GALC G270D act inactive and HTT prom inh inactive.
`N#Cc1c(-n2ncnc2-c2ccccc2C(F)(F)F)sc2c1CCCCC2` gave HTT-AS act inactive, GALC G270D act inactive and HTT prom inh 1.12µM.
CC(=O)OCC(=O)[C@@]1(O)[C@H](C)C[C@H]2[C@@H]3C=C(C)C4=Cc5c(cnn5-c5ccccc5)C[C@]4(C)[C@@H]3[C@@H](O)C[C@@]21C was read as HTT-AS act inactive and HTT prom inh inactive.
For CC1Cc2cc(S(=O)(=O)NCc3ccccc3Cl)ccc2N1C(=O)C1CCC1 (stereo not given) the results were HTT-AS act inactive, GALC G270D act inactive and HTT prom inh 28.2µM.
COc1ccc(-c2noc(N3CCC(C(=O)Nc4ccc(F)cc4Cl)CC3)n2)cc1 was read as HTT-AS act inactive, GALC G270D act inactive and HTT prom inh 1.78µM.
CC1CCN(c2nc3ccc(C(=O)NC(C)C)cc3s2)CC1 was read as HTT-AS act inconclusive, GALC G270D act inactive and HTT prom inh inactive.
`CCN1CCN(c2ncnc3c2cnn3-c2cc(Cl)ccc2C)CC1` gave HTT-AS act inactive, GALC G270D act inactive and HTT prom inh inactive.
`Cc1ccc(CNC(=O)Cn2cc(C(=O)c3ccc(F)cc3)c(=O)c3ccc(C)nc32)cc1` gave HTT-AS act inactive, GALC G270D act inactive and HTT prom inh inactive.
Screening COc1ccc(NS(=O)(=O)c2ccc(N3CCCCS3(=O)=O)cc2)cc1Cl returned HTT-AS act inactive, GALC G270D act inactive and HTT prom inh 14.1µM.
O=C(CSc1nnc(-c2ccccc2F)o1)Nc1ccccc1Cl was read as HTT-AS act 2.24µM, GALC G270D act inactive and HTT prom inh inactive.
Screening Cc1ccc2c(c1)c(=O)c1ccccc1n2CCCC(=O)Nc1c(F)cccc1F returned HTT-AS act inactive, GALC G270D act 1.12µM and HTT prom inh inactive.
Screening COC(=O)CCCn1c(-c2ccc(C)cc2)c(C)n2c3c(=O)n(C)c(=O)n(C)c3nc12 returned HTT-AS act inactive, GALC G270D act inactive and HTT prom inh inactive.
For CCc1ccccc1-n1c(N)c(C(=O)OC)c2nc3ccccc3nc21 the results were HTT-AS act inactive, GALC G270D act 25µM and HTT prom inh inactive.
Nc1ccc(-c2ccc3ncc4ccc(=O)n(-c5cccc(C(F)(F)F)c5)c4c3c2)cn1 was read as HTT-AS act inactive and HTT prom inh inconclusive.
Screening O=C(Nc1cccc(Br)c1)c1cccc(S(=O)(=O)N2CCCCCC2)c1 returned HTT-AS act inactive and HTT prom inh inconclusive.
For CCc1ccccc1NC(=O)CCc1c(C)nc2cc(-c3ccccc3)nn2c1C the results were HTT-AS act inactive, GALC G270D act inactive and HTT prom inh inconclusive.
`O=c1oc2c3c(ccc2c2ccccc12)OCN(Cc1ccc(Cl)cc1)C3` gave HTT-AS act inactive, GALC G270D act inactive and HTT prom inh inactive.
Screening C[C@H](NC(=O)[C@@H](O)c1cc(F)cc(F)c1)C(=O)N[C@@H]1C(=O)N(C)c2ccccc2-c2ccccc21 returned HTT-AS act inactive and HTT prom inh inactive.
`COc1ccc(Nc2c3c(nc4ccc(NC(=O)/C=C/c5cc(OC)c(OC)c(OC)c5)cc24)CCCC3)cc1OC` gave HTT-AS act inactive, GALC G270D act inactive and HTT prom inh 31.6µM.
Screening C=C1C(=O)O[C@H]2[C@@H]1CCC(C)=CCC[C@@]1(C)O[C@@H]21 returned HTT-AS act inactive and HTT prom inh inconclusive.
`Cc1ccc(C(=O)N(CCCN)[C@@H](c2oc3cc(Cl)ccc3c(=O)c2Cc2ccccc2)C(C)C)cc1` gave HTT-AS act inactive and HTT prom inh inactive.
CCNC(=O)c1ccc2c(c1)sc1nc(-c3cccc(OC)c3)cn12 was read as HTT-AS act inconclusive, GALC G270D act inactive and HTT prom inh inactive.

Source: PubChem BioAssay (National Center for Advancing Translational Sciences (NCATS))
